Laboratory results: PubChem BioAssay AID430 (Sanford-Burnham Center for Chemical Genomics, 2006)
Screen size: about 63,000 compounds; about 1,100 (1.7%) were called active. The full list was thinned out, with actives kept by preference. Potency and affinity values are given separately. Unmarked numbers belong to inactive results. Rule as the data show it: active = cytotoxicity above about 50%; inactive = the rest.

test: cytotoxicity in HPDE-C7 cells, cell-based, fluorescence, HTS (AID 430); details: HPDE-C7 pancreatic duct cells viability, at 10 µM, active compounds read high;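 also: cells exposed to compound for 48 hours before viability readout; 0% = vehicle and 100% = reference cytotoxic drug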

Row | Structure (SMILES) | cytotoxicity
1 | O=C(NCc1ccccn1)c1ccc(=O)oc1 | 0.8%
2 | CC1(C)CC(=O)C(C=Nc2ccccc2)=C(O)C1 | 2%
3 | COCCOC(=O)c1[nH]c2c(c1C)C(=O)CC(c1ccc(N(C)C)cc1)C2 (stereo unspecified) | -10.9%
4 | Cc1nc2cc(C(F)(F)F)ccc2n1C1CCN(CC(=O)N2CCOCC2)CC1 | 1.2%
5 | CCOC(=O)c1c(C)[nH]c(C(=O)OC/C(O)=C(\C#N)c2nc3ccccc3[nH]2)c1C | 89.8% (active)
6 | COC(=O)c1[nH]c2cc(OC)ccc2c1NC(=O)CN1CCOCC1 | 9.3%
7 | O=C(c1ccco1)N(CCCN1CCOCC1)c1nc(-c2ccc(F)cc2)cs1 | 11.3%
8 | C/C(=N\O)c1c(C)c2ccccc2n1C | -0.6%
9 | CN(c1ccc(C(=O)NCc2ccco2)cc1)S(C)(=O)=O | 0.7%
10 | CCOC(=O)c1c(CN2CCCCC2)n(C)c2cc(Br)c(OC)cc12 | 8.3%
11 | Cc1nc2ccccc2c2oc(C(=O)NCc3ccccn3)cc12 | 4.5%
12 | Cc1ccccc1NC(=O)CSc1nc2c(c(-c3ccco3)c1C#N)CCCC2 | -20.7%
13 | Cc1ccc(C(=O)N2CCN(c3cccc(Cl)c3)CC2)cc1C | 36.8%
14 | Cc1nc(NC2=NCN(Cc3ccc4c(c3)OCO4)CN2)nc2ccccc12 | 2.1%
15 | Cc1ccc(SC(C)C(=O)NCC(C)C)cc1 (stereo unspecified) | -2.6%
16 | COc1ccc(CN2CN(C(C)C)CSC2=S)cc1 | 50.5% (active)
17 | CCOC(=O)Cc1nnc2c(Nc3ccc(Cl)cc3)nc3nonc3n12 | 68.3% (active)
18 | CCOC(=O)c1cccc(NC(=O)CSc2nnc(-c3ccncc3)n2CCCOC)c1 | -11.4%
19 | Oc1ccc(Nc2nc(N3CCCC3)c3ccccc3n2)cc1 | 73.1% (active)
20 | COc1ccc(O)c(-c2[nH]ncc2C(=O)c2ccccc2C)c1 | -8.4%
21 | CCOC(=O)c1c(NC(=O)CN2CCOCC2)sc2c1CCCC2=O | 3.3%
22 | CN(CC(=O)NC1CCCc2ccccc21)S(=O)(=O)c1ccc2c(c1)c(=O)n(C)c(=O)n2C (stereo unspecified) | -10.5%
23 | COCCn1c(N)c(C(=O)NCC2CCCO2)c2nc3ccccc3nc21 (stereo unspecified) | 11.4%
24 | CC(=O)c1cc(-c2ccccc2)n(CCC(=O)NCc2cccs2)c1C | -24%

Row | Structure (SMILES) | cytotoxicity
25 | COc1cccc(CNC(=O)C2CCN(S(=O)(=O)c3ccc4c(c3)CCC(=O)N4)CC2)c1 | -2.9%
26 | Oc1ccccc1-c1cc(-c2cccc(F)c2)n[nH]1 | 3.1%
27 | COC(=O)CCSCC(=O)Nc1cc(C)on1 | -18%
28 | CSC1=NCCN1C(=O)c1cccs1 | 2%
29 | O=C(Nc1nc2ccccc2n1CCN1CCCC1)c1ccc(Cl)cc1 | 59.6% (active)
30 | COc1cccc(-c2cc(C(F)(F)F)nc(N3CCCCC3)n2)c1 | -12.8%
31 | CCN(CC)S(=O)(=O)c1ccc2c(c1)nc(SCC(=O)NC1CC1)n2-c1ccccc1OC | 3.8%
32 | CCC(=O)Nc1nonc1-c1nc2ccccc2n1N(C(=O)CC)C(=O)CC | 54.2% (active)
33 | CCN(Cc1ccccc1)S(=O)(=O)c1ccc(C(=O)Nc2nnc(-c3ccccc3OC)o2)cc1 | 35.6%
34 | Nc1c(C(=O)NCc2ccco2)sc2nc3c(cc12)C(=O)CCC3 | 56.5% (active)
35 | CCc1nc(N2CCN(C(=O)c3ccco3)CC2)c2oc3ccccc3c2n1 | 22.2%
36 | CC(C)C(OC(=O)c1cc2sccc2n1C)C(=O)NCC1CCCO1 (stereo unspecified) | -19.4%
37 | COc1ccc(S(=O)(=O)N(C)CC(=O)O)c2ccccc12 | 1.2%
38 | Cn1c(=O)c2c(nc(SCC(=O)NC3CCCCC3)n2C)n(C)c1=O | -18.4%
39 | CCOC(=O)CN(Cc1ccccc1)S(=O)(=O)c1ccc(NC(C)=O)cc1 | -2.7%
40 | COc1cccc(C2=NOC(C(=O)NCc3ccc(F)cc3)C2)c1 (stereo unspecified) | 60.3% (active)
41 | CC(C)c1[nH]nc2c1C(c1cccnc1)C(C#N)=C(N)O2 (stereo unspecified) | -15.1%
42 | COc1ccc(CNC(=O)c2cc(-c3ccc(OC)c(OC)c3)on2)cc1 | 1%
43 | COc1cccc(NC(=O)CSC2=C(C#N)C(c3ccco3)C3=C(CCCC3=O)N2)c1 (stereo unspecified) | 22.1%
44 | Cc1oc(-c2ccc(Cl)cc2)nc1CN1CCC(C(=O)N2CCN(Cc3ccccc3)CC2)CC1 | 9.6%
45 | O=C1NC(c2ccccc2)(C(F)(F)F)SC2=NCCCN12 (stereo unspecified) | -2.2%
46 | Cc1cccn2c(=O)c3cc(C#N)c(=N)n(CCN4CCOCC4)c3nc12 | 5%
47 | O=C(NC1CCCCC1)C(c1ccccc1F)N(Cc1ccco1)C(=O)Cn1nnc2ccccc21 (stereo unspecified) | 63.4% (active)
48 | COc1cccc2sc(Nc3nnc(-c4cccs4)o3)nc12 | 65.3% (active)

Row | Structure (SMILES) | cytotoxicity
49 | Cc1ccccc1-c1nn2c(-c3ccccc3)nnc2s1 | -0.8%
50 | CCOC(=O)c1[nH]c(C)c(C(=O)Nc2ccc(F)cc2)c1C | -4.5%
51 | CC1(C)Cc2c(sc3c2c(=N)n(Cc2ccco2)c(=O)n3CC(=O)Nc2ccccc2)CO1 | 5.3%
52 | COC(=O)CCCCCNc1ccc(C(=O)OC)cc1N | -12.1%
53 | CCOC(=O)c1sc(Nc2nc3c(OC)cccc3s2)nc1C | 63.9% (active)
54 | COc1ccc(-c2nnc(SCC(=O)NC(C)c3ccccc3)o2)cc1OC (stereo unspecified) | -26.2%
55 | CCOc1ccc2ccccc2c1C(=O)N1CCOCC1 | 2.5%
56 | COc1cccc(-c2cc(C(F)(F)F)nc(N3CCOCC3)n2)c1 | -14%
57 | Cc1cc(C)n(-c2c(F)c(F)c(CN3CCOCC3)c(F)c2F)n1 | -4.7%
58 | CCOc1ccc(-c2noc(=O)[nH]2)cc1 | 0.9%
59 | COc1ccc(N2CCN(C(=O)CCNS(=O)(=O)c3ccc(Br)s3)CC2)cc1 | -17.4%
60 | COc1ccc(Oc2c(-c3ccc(O)cc3O)n[nH]c2C)cc1 | 26.3%
61 | CCOCCCNC(=O)CSc1ccccc1 | -13.6%
62 | O=C(CSc1ccc2nnc(-c3ccccn3)n2n1)NCc1ccc2c(c1)OCO2 | -15.3%
63 | Cc1cc(NC(=O)CCC(=O)N(c2ccccc2)C(C(=O)NCC2CCCO2)c2cccnc2)no1 (stereo unspecified) | -0.6%
64 | CCOC(=O)c1cccc(C(=O)OCC)n1 | -1%
65 | CCn1c(SCC(=O)N2CCN(c3ccccc3F)CC2)nnc1-c1ccoc1C | -0.9%
66 | CC(=O)c1cccc(S(=O)(=O)N(CCCO)Cc2cc3ccc(C)cc3[nH]c2=O)c1 | -3.7%
67 | O=C(Nc1ccc(C(F)(F)F)cc1Cl)c1ccc(Cn2cc(Br)cn2)o1 | 63.2% (active)
68 | COc1cc([C@@H]2c3cc4c(cc3[C@H](O)[C@H]3COC(=O)[C@H]23)OCO4)cc(OC)c1OC | 67.2% (active)
69 | O=C(NC1CCCc2ccccc21)C1CCCO1 (stereo unspecified) | 2%
70 | Cc1nc(-c2cn[nH]c2)c2cc(C)oc2n1 | 1.2%
71 | O=C1CC(N2CCN(c3ccc(F)cc3)CC2)C(=O)N1Cc1cccs1 (stereo unspecified) | -1.7%
72 | CCC1CCCCN1C(=O)COC(=O)c1ccc(S(=O)(=O)N2CCOCC2)cc1 (stereo unspecified) | -5%

Row | Structure (SMILES) | cytotoxicity
73 | COc1cc2nc(-c3cccs3)oc(=O)c2cc1OC | 16.9%
74 | COc1ccccc1NC(=O)N(Cc1ccco1)Cc1cc2cccc(C)c2[nH]c1=O | 0.1%
75 | N#CC(C#N)=c1ccc2c(c1)N1C3=C(CCCC3)CC3CCCCC31N=2 (stereo unspecified) | 72% (active)
76 | Cc1ccc(SC/C(O)=C(\C#N)c2nc3ccccc3n2C)cc1 | 16.2%
77 | O=C(c1ccc(Cn2cc(Br)cn2)cc1)N1CCN(c2ccccc2)CC1 | 53.1% (active)
78 | CCCCn1c(-c2nonc2NC(=O)c2ccccc2Cl)nc2ccccc21 | 69.4% (active)
79 | O=C(CN(Cc1ccco1)C(=O)CNS(=O)(=O)c1ccc(Cl)cc1)NCc1ccc(F)cc1 | 70% (active)
80 | CCOc1ccccc1CNC(=O)C1CCN(c2nc3ccccc3o2)CC1 | -9.3%
81 | CCCn1c(N)c(N(C)C)c(=O)n(CC(=O)Nc2ccc(OC(F)(F)F)cc2)c1=O | -2.7%
82 | CC1Cc2ccccc2N1C(=O)c1cc2c(=O)n3ccccc3nc2n1C (stereo unspecified) | 13.4%
83 | CCOc1ccc(-c2cc(CCCC(=O)NCc3cccnc3)no2)cc1 | -0.4%
84 | CCn1c(=O)cc(C(=O)OC)sc1=Nc1ccc(F)c(F)c1 | 17.4%
85 | CCC(=O)OCCn1c(=O)c2cc3c(=O)n(CCOC(=O)CC)c(=O)c3cc2c1=O | 1.2%
86 | CC(C)N(Cc1ccccc1)S(=O)(=O)N(C)C | -7.9%
87 | CC(C)NC(=O)Cn1c(SCC(=O)N2CCc3ccccc3C2)nc2ccccc21 | 129% (active)
88 | Cc1ccc(Cn2nc(C)c(NC(=O)c3cc(-c4ccc5c(c4)OCO5)on3)c2C)cc1 | 16.2%
89 | CCCCN(CC)S(=O)(=O)c1ccc(C(=O)Nc2nnc(-c3cccs3)o2)cc1 | 49%
90 | CC/C(=N\O)c1ccc(OC)c(OC)c1 | -4.4%
91 | COc1ccc(CNC(=O)CSc2nnc(-c3ccc(NC(C)=O)cc3)n2C)cc1 | -3.1%
92 | COc1ccc(-n2nnnc2-c2cccnc2)cc1 | -6.7%
93 | COc1ccccc1Oc1ccc(S(=O)(=O)Nc2cccnc2)cc1 | 51.5% (active)
94 | COc1ccc(C2(CNC(=O)c3ccc(Br)o3)CCOCC2)cc1 | -0.2%
95 | Cc1ccc(NCc2nnc(SCC(=O)Nc3cccc(O)c3)n2CC2CCCO2)c(C)c1 (stereo unspecified) | 8.8%
96 | COc1ccc(N2CCN(c3oc(COc4ccccc4)nc3C#N)CC2)cc1 | -8.8%
